# Whole data set: some 2,900 compounds, median “NF-kB SEAP reporter activity, fold change vs agonist alone” near 0.99, cut for the highest 2% near 2.6. What follows is part of a selection rich in the highest values, with near analogues and random picks from the rest.
# Tests used:
# RAW-Dual [1] = assay: NF-kB SEAP reporter activity, fold change vs agonist alone; cytotoxicity flag (confluency mask): not cytotoxic; higher = enhanced NF-kB activity
# Outline: (§1)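 Reporter activity is given as fold change relative to agonist-alone wells. To measure it, 50 nL of library stock was pin-tooled onto RAW-Dual macrophages (50,000 cells/well, DMEM, 384-well plates), a PRR agonist followed 1 h later, and cells stayed at 37 °C, 5% CO2. Twenty hours on, supernatant was assayed for IRF (QuantiLuc luminescence) and NF-κB (QuantiBlue, 620 nm absorbance), and wells under 70% of agonist-control IncuCyte confluency in both mask sets were marked cytotoxic.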
# RAW-Dual [2] = assay: NF-kB SEAP reporter activity, fold change vs agonist alone; higher = enhanced NF-kB activity
# Outline: as §1
# RAW-Dual [3] = assay: NF-kB SEAP reporter activity, fold change vs agonist alone; cytotoxicity flag (confluency mask): cytotoxic (confluency <70% of control); higher = enhanced NF-kB activity
# Outline: as §1
# [4] = agonist: ODN 1826 (TLR9) 0.5 ug/mL
# [5] = agonist: Pam2CSK4 (TLR2/6) 0.1 ug/mL
# [6] = agonist: Pam3CSK4 (TLR2/1) 0.1 ug/mL
# [7] = library stock concentration (final ~1000-fold dilution): 10 mM, cytotoxicity flag (confluency mask): not cytotoxic, agonist: MPLA (TLR4) […]
# [8] = library stock concentration (final ~1000-fold dilution): 10 mM, cytotoxicity flag (confluency mask): not cytotoxic, agonist: Imiquimod (TLR7) […]
# [9] = library stock concentration (final ~1000-fold dilution): 10 mM, cytotoxicity flag (confluency mask): cytotoxic (confluency <70% of control), agonist: Imiquimod (TLR7) […]
# [10] = library stock concentration (final ~1000-fold dilution): 10 mM, cytotoxicity flag (confluency mask): cytotoxic (confluency <70% of control), agonist: MPLA (TLR4) […]
smiles,measurement,setting,value
CC1CNc2c(cccc2S(=O)(=O)NC(CCCNC(=N)N)C(=O)N2CCC(C)CC2C(=O)O)C1.O (stereo not drawn) (library stock concentration (final ~1000-fold dilution): 10 mM),NF-kB SEAP reporter activity,RAW-Dual [1]; agonist: LPS (TLR4) 0.1 ug/mL,0.94
same,NF-kB SEAP reporter activity,RAW-Dual [1]; [4],1.05
same,NF-kB SEAP reporter activity,RAW-Dual [1]; [5],0.969
same,NF-kB SEAP reporter activity,RAW-Dual [1]; [6],0.87
CC1CNc2c(cccc2S(=O)(=O)NC(CCCNC(=N)N)C(=O)N2CCC(C)CC2C(=O)O)C1.O (stereo not drawn),NF-kB SEAP reporter activity,RAW-Dual [2]; [7],0.981
O=C(OC1OC2COC(=O)c3cc(O)c(O)c(O)c3-c3c(cc(O)c(O)c3O)C(=O)OC(C2O)C1O)c1cc(O)c(O)c(O)c1 (stereo not drawn) (library stock concentration (final ~1000-fold dilution): 10 mM),NF-kB SEAP reporter activity,RAW-Dual [1]; agonist: LPS (TLR4) 0.1 ug/mL,1.34
same,NF-kB SEAP reporter activity,RAW-Dual [1]; [4],0.874
same,NF-kB SEAP reporter activity,RAW-Dual [1]; [5],0.809
same,NF-kB SEAP reporter activity,RAW-Dual [1]; [6],0.393
O=C(OC1OC2COC(=O)c3cc(O)c(O)c(O)c3-c3c(cc(O)c(O)c3O)C(=O)OC(C2O)C1O)c1cc(O)c(O)c(O)c1 (stereo not drawn),NF-kB SEAP reporter activity,RAW-Dual [2]; [8],0.783
same,NF-kB SEAP reporter activity,RAW-Dual [2]; [7],1.08
C=C1c2cccc(O)c2C(=O)C2=C(O)C3(O)C(=O)C(C(N)=O)=C(O)C(N(C)C)C3C(O)C12.Cl (stereo not drawn) (library stock concentration (final ~1000-fold dilution): 10 mM water),NF-kB SEAP reporter activity,RAW-Dual [1]; agonist: LPS (TLR4) 0.1 ug/mL,1.12
same,NF-kB SEAP reporter activity,RAW-Dual [1]; [4],1.14
same,NF-kB SEAP reporter activity,RAW-Dual [1]; [5],1.26
same,NF-kB SEAP reporter activity,RAW-Dual [1]; [6],1.05
C=C1c2cccc(O)c2C(=O)C2=C(O)C3(O)C(=O)C(C(N)=O)=C(O)C(N(C)C)C3C(O)C12.Cl (stereo not drawn),NF-kB SEAP reporter activity,"RAW-Dual [2]; library stock concentration (final ~1000-fold dilution): 10 mM water, cytotoxicity flag (confluency mask): not cytotoxic, agonist: Imiquimod (TLR7) […]",0.915
same,NF-kB SEAP reporter activity,"RAW-Dual [2]; library stock concentration (final ~1000-fold dilution): 10 mM water, cytotoxicity flag (confluency mask): not cytotoxic, agonist: MPLA (TLR4) […]",1.08
Fc1ccc2c(/C=C/c3nnn[nH]3)c[nH]c2c1 (library stock concentration (final ~1000-fold dilution): 10 mM),NF-kB SEAP reporter activity,RAW-Dual [1]; agonist: LPS (TLR4) 0.1 ug/mL,1.11
same,NF-kB SEAP reporter activity,RAW-Dual [1]; [4],0.894
same,NF-kB SEAP reporter activity,RAW-Dual [1]; [5],0.966
same,NF-kB SEAP reporter activity,RAW-Dual [1]; [6],1.14
Fc1ccc2c(/C=C/c3nnn[nH]3)c[nH]c2c1,NF-kB SEAP reporter activity,RAW-Dual [2]; [8],0.885
same,NF-kB SEAP reporter activity,RAW-Dual [2]; [7],1.05
C/C1=C/CC[C@@]2(C)O[C@@H]2[C@H]2OC(=O)[C@H](CN(C)C)[C@@H]2CC1 (library stock concentration (final ~1000-fold dilution): 10 mM),NF-kB SEAP reporter activity,RAW-Dual [1]; agonist: LPS (TLR4) 0.1 ug/mL,0.302
same,NF-kB SEAP reporter activity,RAW-Dual [1]; [4],0.185
same,NF-kB SEAP reporter activity,RAW-Dual [1]; [5],0.197
same,NF-kB SEAP reporter activity,RAW-Dual [1]; [6],0.151
C/C1=C/CC[C@@]2(C)O[C@@H]2[C@H]2OC(=O)[C@H](CN(C)C)[C@@H]2CC1,NF-kB SEAP reporter activity,RAW-Dual [2]; [8],0.137
same,NF-kB SEAP reporter activity,RAW-Dual [2]; [7],0.246
O=C(CCCCCCNC(=O)c1cnc(N(c2ccccc2)c2ccccc2Cl)nc1)NO (library stock concentration (final ~1000-fold dilution): 10 mM),NF-kB SEAP reporter activity,RAW-Dual [3]; agonist: LPS (TLR4) 0.1 ug/mL,4.23
same,NF-kB SEAP reporter activity,RAW-Dual [3]; [4],2.1
same,NF-kB SEAP reporter activity,RAW-Dual [3]; [5],0.586
same,NF-kB SEAP reporter activity,RAW-Dual [3]; [6],1.47
O=C(CCCCCCC(=O)N/N=C/c1ccc(N(c2ccccc2)c2ccccc2)cc1)NO,NF-kB SEAP reporter activity,RAW-Dual [2]; [9],1.77
same,NF-kB SEAP reporter activity,RAW-Dual [2]; [10],2.3
O=C(N/N=C/c1ccc(O)c(O)c1)c1cc2ccccc2cc1O,NF-kB SEAP reporter activity,RAW-Dual [2]; [8],0.605
same,NF-kB SEAP reporter activity,RAW-Dual [2]; [7],0.843
O=C(CCCCCCNC(=O)c1cnc(N(c2ccccc2)c2ccccc2)nc1)NO (library stock concentration (final ~1000-fold dilution): 10 mM),NF-kB SEAP reporter activity,RAW-Dual [3]; agonist: LPS (TLR4) 0.1 ug/mL,4.12
same,NF-kB SEAP reporter activity,RAW-Dual [3]; [4],1.3
same,NF-kB SEAP reporter activity,RAW-Dual [3]; [5],0.825
same,NF-kB SEAP reporter activity,RAW-Dual [3]; [6],1.08
O=C(CCCCCCNC(=O)c1cnc(N(c2ccccc2)c2ccccc2Cl)nc1)NO,NF-kB SEAP reporter activity,RAW-Dual [2]; [9],1.51
same,NF-kB SEAP reporter activity,RAW-Dual [2]; [10],2.19
O=C(CCCCCCC(=O)N/N=C/c1ccc(N(c2ccccc2)c2ccccc2)cc1)NO (library stock concentration (final ~1000-fold dilution): 10 mM),NF-kB SEAP reporter activity,RAW-Dual [3]; agonist: LPS (TLR4) 0.1 ug/mL,5.47
same,NF-kB SEAP reporter activity,RAW-Dual [3]; [4],2.71
same,NF-kB SEAP reporter activity,RAW-Dual [3]; [5],1.09
same,NF-kB SEAP reporter activity,RAW-Dual [3]; [6],1.61
O=C(N/N=C/c1ccc(O)c(O)c1)c1cc2ccccc2cc1O (library stock concentration (final ~1000-fold dilution): 10 mM),NF-kB SEAP reporter activity,RAW-Dual [1]; agonist: LPS (TLR4) 0.1 ug/mL,0.616
same,NF-kB SEAP reporter activity,RAW-Dual [1]; [4],0.257
same,NF-kB SEAP reporter activity,RAW-Dual [1]; [5],0.16
same,NF-kB SEAP reporter activity,RAW-Dual [1]; [6],0.192
O=C(CCCCCCNC(=O)c1cnc(N(c2ccccc2)c2ccccc2)nc1)NO,NF-kB SEAP reporter activity,RAW-Dual [2]; [9],1.12
same,NF-kB SEAP reporter activity,RAW-Dual [2]; [10],2.14
CN(C)c1ccc(C(=O)NCCCCCCC(=O)NO)cc1 (library stock concentration (final ~1000-fold dilution): 10 mM),NF-kB SEAP reporter activity,RAW-Dual [3]; agonist: LPS (TLR4) 0.1 ug/mL,4.72
same,NF-kB SEAP reporter activity,RAW-Dual [3]; [4],2.78
same,NF-kB SEAP reporter activity,RAW-Dual [3]; [5],1.17
same,NF-kB SEAP reporter activity,RAW-Dual [3]; [6],2.01
CCN(CC)CCNC(=O)c1ccc(N)cc1.Cl (library stock concentration (final ~1000-fold dilution): 10 mM),NF-kB SEAP reporter activity,RAW-Dual [1]; agonist: LPS (TLR4) 0.1 ug/mL,0.999
same,NF-kB SEAP reporter activity,RAW-Dual [1]; [4],1.02
same,NF-kB SEAP reporter activity,RAW-Dual [1]; [5],0.923
same,NF-kB SEAP reporter activity,RAW-Dual [1]; [6],1.04
CCN(CC)CCNC(=O)c1ccc(N)cc1.Cl,NF-kB SEAP reporter activity,RAW-Dual [2]; [8],0.94
same,NF-kB SEAP reporter activity,RAW-Dual [2]; [7],1.05
CN(C)c1ccc(C(=O)NCCCCCCC(=O)NO)cc1,NF-kB SEAP reporter activity,RAW-Dual [2]; [9],2.83
same,NF-kB SEAP reporter activity,RAW-Dual [2]; [10],2.64
O=C(NO)c1cccc(C(=O)NCCc2ccccc2)c1,NF-kB SEAP reporter activity,RAW-Dual [2]; [8],1.05
same,NF-kB SEAP reporter activity,RAW-Dual [2]; [7],1.05
O=C(NO)c1cccc(C(=O)NCCc2ccccc2)c1 (library stock concentration (final ~1000-fold dilution): 10 mM),NF-kB SEAP reporter activity,RAW-Dual [1]; agonist: LPS (TLR4) 0.1 ug/mL,0.989
same,NF-kB SEAP reporter activity,RAW-Dual [1]; [4],1.12
same,NF-kB SEAP reporter activity,RAW-Dual [1]; [5],0.864
same,NF-kB SEAP reporter activity,RAW-Dual [1]; [6],0.709
CN(C)CCCNC(=O)c1ccc(-c2cc(O)c3ncccc3c2)cc1,NF-kB SEAP reporter activity,RAW-Dual [2]; [8],1.08
same,NF-kB SEAP reporter activity,RAW-Dual [2]; [7],1
CCOC(=O)NCCCC(=O)NCCc1ccccc1,NF-kB SEAP reporter activity,RAW-Dual [2]; [8],0.961
same,NF-kB SEAP reporter activity,RAW-Dual [2]; [7],0.985
CN(C)CCCNC(=O)c1ccc(-c2cc(O)c3ncccc3c2)cc1 (library stock concentration (final ~1000-fold dilution): 10 mM),NF-kB SEAP reporter activity,RAW-Dual [1]; agonist: LPS (TLR4) 0.1 ug/mL,0.881
same,NF-kB SEAP reporter activity,RAW-Dual [1]; [4],1.38
same,NF-kB SEAP reporter activity,RAW-Dual [1]; [5],1.13
same,NF-kB SEAP reporter activity,RAW-Dual [1]; [6],1.34
CCOC(=O)NCCCC(=O)NCCc1ccccc1 (library stock concentration (final ~1000-fold dilution): 10 mM),NF-kB SEAP reporter activity,RAW-Dual [1]; agonist: LPS (TLR4) 0.1 ug/mL,1.31
same,NF-kB SEAP reporter activity,RAW-Dual [1]; [4],0.995
same,NF-kB SEAP reporter activity,RAW-Dual [1]; [5],1.17
same,NF-kB SEAP reporter activity,RAW-Dual [1]; [6],1.06
